Shown are actives, neighbours in structure and some others; about 1.2% of the full set was active somewhere.
Six1-Eya2 blk – qHTS Assay for Inhibitors of the Six1/Eya2 Interaction; Homeobox protein SIX1 (Homo sapiens) + Protein phosphatase EYA2 (Homo sapiens), …; AlphaScreen GST-Six1/His-Eya2 binding, biochemical; active compounds read low; activity change, % (test concentration not listed); 0.56% of 360,000 active; AID 651725, 2012
Target sequence (O00167 whole entry, looked up): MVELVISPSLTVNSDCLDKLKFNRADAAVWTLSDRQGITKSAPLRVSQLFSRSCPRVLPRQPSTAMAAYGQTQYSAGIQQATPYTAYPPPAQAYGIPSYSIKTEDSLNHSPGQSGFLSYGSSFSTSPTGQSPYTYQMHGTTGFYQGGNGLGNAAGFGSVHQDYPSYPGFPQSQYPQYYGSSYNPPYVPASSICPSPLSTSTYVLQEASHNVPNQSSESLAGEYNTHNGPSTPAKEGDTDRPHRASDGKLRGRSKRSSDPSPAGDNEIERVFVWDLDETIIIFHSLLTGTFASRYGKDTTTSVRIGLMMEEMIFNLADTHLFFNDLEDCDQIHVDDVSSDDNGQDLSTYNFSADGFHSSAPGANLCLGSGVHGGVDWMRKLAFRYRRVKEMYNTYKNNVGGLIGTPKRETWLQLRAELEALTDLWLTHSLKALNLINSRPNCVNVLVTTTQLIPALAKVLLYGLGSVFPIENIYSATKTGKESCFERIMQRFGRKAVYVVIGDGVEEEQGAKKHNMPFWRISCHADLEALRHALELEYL
Target sequence (Q15475 whole entry, looked up): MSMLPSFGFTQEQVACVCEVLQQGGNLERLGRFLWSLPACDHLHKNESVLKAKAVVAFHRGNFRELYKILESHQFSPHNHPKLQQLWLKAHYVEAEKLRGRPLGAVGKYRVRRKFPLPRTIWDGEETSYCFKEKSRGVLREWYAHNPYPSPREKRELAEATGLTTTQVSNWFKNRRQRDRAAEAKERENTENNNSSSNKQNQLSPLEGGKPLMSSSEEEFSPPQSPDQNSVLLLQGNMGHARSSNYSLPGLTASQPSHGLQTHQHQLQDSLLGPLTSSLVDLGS
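AlphaScreen with GST-Six1 and His-Eya2 (5X mix: 250 nM and 500 nM), glutathione donor and nickel acceptor beads; buffer 50 mM Tris pH 8.0, 300 mM NaCl, 1 mM TCEP; 1 h at 37 C in the dark.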
CtBP-E1A inh – qHTS Assay for Inhibitors of the CtBP/E1A Interaction | 0.49% of 340,000 active | CtBP / adenovirus E1A interaction (AlphaScreen) | AlphaScreen GST-E1A/His-CtBP binding, 1536-well; active compounds read low | AID 651724, 2012 | activity change, % (test concentration not listed)
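In 5 uL wells, 23 nL compound meets equimolar GST-E1A and His-CtBP (5X stock 125 nM each) for 2 h, 37 °C. Beads (5X, 50 ug/mL) then 1 h, 37 °C, dark.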
CCT modulator – High-Throughput Screening for Modulators of Cytosolic Chaperonin Activity | 0.3% of 360,000 active | activity change, % (concentration not given with the values), hits read low | purified chaperonin ATPase assay, HTRF ADP detection, 30 min; in the data active = activity change below about -30%
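ATPase activity: ADP formed was measured by HTRF Transcreener (665/615 nm ratio) after 30 min at 37 deg C with 10 uM ATP. Compounds screened at one 76 uM concentration against 40 or 20 nM TRiC in Tris pH 7.4/KCl/MgCl2/DTT buffer.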
pAkt inh – HTS Assay for Inhibitors of Akt Phophorylation: Primary Screen; Neuro2A IGF-stimulated pAkt S473 HTRF, 20 min; active compounds read low; activity change, % for hits at 50 µM; 0.32% of 360,000 active; AID 651550, 2012; in the data active = activity change below about -80%; inconclusive = mostly about -51% to -80%
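Neuro2A cells in DMEM with 0.5% FBS, overnight at 37 deg C, given compound at single 50 µM final, then IGF (6 nM final) for 20 min at 37 deg C. Lysed; phospho-Akt Ser473 by HTRF after 24 h, 665/615 ratio.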
Active calls of the source: *; i = inactive; ? = inconclusive; nt = no result shown. Cut-off read from the data, not from the text of the source, unless noted: active = activity change below about -65%; inconclusive = mostly about -30% to -63%; inactive = weaker than that. % is set by controls: 0 for no effect and ±100 for the full control effect.

SMILES	Six1-Eya2 blk	CtBP-E1A inh	CCT modulator	pAkt inh
COc1cccc(NC(=O)CN(C)C(=O)c2cc(C)oc2C)c1	-2.8	1.7	-30.5*	i
Cc1cc(-c2csc(NC(=O)c3cc4ccccc4o3)n2)c(C)n1C	-0.9	-6.9	-0.8	i
COc1ccc2oc3cc(NCCN(C)C)ccc3c(=O)c2c1	-70.3*	-74.6*	1.9	nt
CC(C)N1CN(c2ccccc2)C(=S)N(c2ccccc2)C1	0.3	-2.4	2.0	i
Cc1ccnc2nc(C(=O)Nc3ccc(N4CCOCC4)cc3)nn12	-12.8	-2.2	-0.2	-102.9%*
O=C(Oc1c(Cl)cc(Cl)c2cccnc12)c1ccco1	-92.3*	-14.4	0.5	i
Cc1cc(NS(=O)(=O)c2ccc(NC(=O)c3cnc(Cl)c(Cl)c3)cc2)nc(C)n1	-90.8*	nt	0.2	i
O=C(CSc1ccccc1)Nc1ccncc1	1.7	-3.3	-0.3	-139.0%*
O=C(NCc1ccccc1F)c1ccc(S(=O)(=O)N2CCCCCC2)cc1	-0.6	nt	-1.2	i
Cc1ccc(S(=O)(=O)CCc2nc3ccccc3s2)cc1	8.8	2.3	-3.1	-100.8%*
NC(=O)c1ccc2c(=O)n3c(-c4cc(Cl)c(N)c(Cl)c4)csc3nc2c1	-75.2*	-76.1*	-1.8	i
O=C(NC(NCc1ccccn1)(C(F)(F)F)C(F)(F)F)c1ccco1	-73.4*	?	-0.5	nt
O=C(CCc1ccc(S(=O)(=O)N2CCOCC2)cc1)Nc1ccc(F)cc1[N+](=O)[O-]	-6.5	-0.8	-6.7	i
S=c1nc(-c2ccccc2)[nH]c2ccc(Br)cc12	16.1	0.0	-0.6	i
O=C(Cn1cncn1)N/N=C/c1ccccc1Cl	6.4	nt	1.4	i
COc1ccc(Cl)cc1C=CC=Nc1ccccc1O	-10.0	-24.7	-0.3	i
NNC(=O)c1cc(-c2cccs2)nc2ccccc12	-10.0	nt	0.6	i
CN(C)c1ccc(N=C/C=C2\N(C)c3ccccc3C2(C)C)cc1	-65.8*	?	0.3	i
O=C(CSC(=S)N1CCCC1)N/N=C/c1c(O)[nH]c(=S)[nH]c1=O	-90.5*	-92.9*	-2.0	i
COc1cc(OC)cc(C(=O)NCCCN2CCOCC2)c1	2.8	-1.9	0.1	-119.6%*
O=C(NCc1cccs1)c1csc(COCCO)n1	5.8	8.8	-0.8	i
Oc1ccc(/C=N/Nc2ncc(Br)cn2)c(O)c1	-88.0*	-91.9*	2.0	i
O=C(CCCn1c(=O)c2ccccc2n(Cc2ccccc2)c1=O)NCc1ccco1	0.3	-5.6	0.8	i
COc1ccc(/C(N)=C/C(=O)C(C)(C)C)cc1	-1.6	1.7	-0.8	i
O=C(Nc1cccnc1Cl)c1cccs1	7.5	8.3	-1.5	i
SMILES	Six1-Eya2 blk	CtBP-E1A inh	CCT modulator	pAkt inh
CCOC(=O)c1c2c3c(cccc3[nH]c1=O)C(=O)c1ccccc1-2	?	?	-0.4	i
NC(=S)N=Nc1c(O)[nH]c2ccc(F)cc12	-79.7*	12.9	1.3	i
O=C(N/N=C/c1cc(Br)ccc1O)c1ccccc1Cl	-88.0*	-79.1*	-2.4	i
CCN(C(C)=O)c1cnc(C=NNC(N)=S)c2ccccc12	-90.5*	?	-17.5	i
Brc1ccc(-c2nnc3sc(CN4CCC5(CC4)OCCO5)cn23)cc1	2.6	1.0	-4.9	-101.8%*
Cc1cccc(C)c1NC(=O)CSc1nnc(C2CCCCC2)o1	5.7	4.1	-2.5	i
CC1CCCN(C(=O)c2ccc3c(=O)n4nc(Nc5ccccc5)sc4nc3c2)C1 (stereo not given)	16.7	0.0	0.9	i
Cc1ccc(C(Sc2ccccc2)C(Cn2cncn2)C(=O)c2ccccc2)cc1 (stereo not given)	-10.7	-4.4	-2.3	-103.8%*
O=C(NCCNCc1ccccn1)c1ccco1	?	?	-2.4	i
Cc1cc(C(=O)N/N=C/c2c(C)n(C)c3ccccc23)n[nH]1	-1.2	-9.2	-2.1	i
O=C(NCCc1ccccc1)c1nc2ncccn2n1	3.9	4.9	-2.6	i
O=C(CCc1ccccc1)NCCCN1CCOCC1	3.6	-0.4	-31.4*	i
COc1ccc(-c2cc(C(=O)N3CCN(S(=O)(=O)c4ccc(C)cc4)CC3)[nH]n2)cc1	2.7	0.0	1.1	i
O=c1c2ccccc2nc(COc2ccccc2)n1/N=C/c1cc([N+](=O)[O-])ccc1O	-88.9*	-4.9	-2.4	i
Nc1nc(-c2ccccn2)nc(N)c1Cc1ccccc1F	-74.4*	-90.5*	1.5	i
Cc1c(C(=O)Nc2nc(-c3ccccn3)cs2)oc2ccccc12	-73.3*	-86.2*	1.8	i
Cc1cccnc1Nc1nc(-c2ccccn2)cs1	-78.5*	-94.9*	-1.1	i
O=[N+]([O-])c1ccc(-[n+]2nc(-c3ccccc3)nn2-c2ccccc2)cc1	-81.7*	-91.6*	-0.9	i
Cc1ccc(N=Nc2ccc3ccccc3c2O)cc1	-88.2*	-0.7	-3.2	i
CCN(CC)S(=O)(=O)c1cccc(C(=O)N/N=C/c2ccccn2)c1	-72.6*	-23.5	0.8	i
COc1ccc(-c2csc(C(NC(C)=O)c3ccccc3)n2)cn1 (stereo not given)	7.8	4.1	-1.1	i
CSc1ncccc1C(=O)Nc1cccc(S(=O)(=O)N2CCCCC2)c1	-5.8	nt	0.5	i
CCN(C(=O)COC(=O)/C=C/c1cnc2ccccc2n1)c1ccccc1	-0.1	-25.2	-0.6	i
O=C(O)CSC(=S)N1CCCC1	2.8	7.2	-0.4	i
CCOC(=O)C1CCCN(C2=C(NS(=O)(=O)c3ccc(Br)cc3)C(=O)c3ccccc3C2=O)C1 (stereo not given)	-71.3*	nt	-0.3	i
CC(=O)Nc1sc2c(c1C(c1cccs1)N1CCOCC1)CCCC2 (stereo not given)	8.3	-1.4	0.1	-109.6%*
Cc1ccc(C)c(OCCNc2ncccc2[N+](=O)[O-])c1	-2.0	nt	-0.2	i
CCOC(=O)C1CCN(C(=O)COC(=O)COc2ccc(Cl)cc2)CC1	1.7	5.7	-30.1*	i
N#Cc1cn(CCOc2ccc(F)cc2)c2ccccc12	8.9	23.9	-3.5	-116.7%*

High-throughput results: PubChem BioAssay, National Center for Advancing Translational Sciences (NCATS)
